Several values for one entry are separate records, joined by “and”; a condition that tells them apart may be missing. Equal values may be shown once. The whole screen tested about 430,000 compounds, of which about 2,600 (0.6%) were called active. Many of the other results were omitted from the sample, so actives are more common in it than they were. A number with no mark means an inactive call. No stated cut-off is given here; in the data, active means inhibition mostly above about 37% (no sharp cut-off); inactive means mostly below about 20%.

This experiment relates to PriA–SSB C-terminal tail interaction (Klebsiella pneumoniae). Kind of experiment: inhibitors of Klebsiella pneumoniae PriA binding to SSB C-terminal tail, primary screen, biochemical, AlphaScreen (AID 1272365).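 Further: plate controls were negative control peptide for no effect and reference peptide for full effect.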 To be noted: AlphaScreen SSBct-PriA binding, biotinylated peptide; at 33 µM, hits give high values.
For `O=C(NCc1ccc2c(c1)OCO2)C(=O)NC[C@H](O)c1cccc2ccccc12`, the inhibition is -1%.

Consider `N#Cc1nccnc1O[C@H]1CCCN(C(=O)c2ccc3nc[nH]c3c2)C1`, for which the inhibition is -19%.

`Cc1c(C(=O)NC(=S)NCc2cccnc2)oc2ccccc12`: the inhibition is -8.37%.

As to `O=C(NCCCn1ccnc1)c1cc2c(s1)CCCC2`, the inhibition was 44.7% (active).

For `CSc1ccccc1C(=O)Nc1nnc(-c2cc(C)nn2C)o1`, the inhibition was 6% and 0%.

`Cn1ccc(C(=O)Nc2ccc(F)cc2)n1`: the inhibition was 8%.

As for `O=C(Nc1ccc(OC(F)(F)F)cc1)C(=O)Nc1ccccc1[N+](=O)[O-]`, the inhibition is 4%.

For the compound `O=C(NCc1ccc2c(c1)OCO2)c1csc(Nc2ccccc2)n1`, the inhibition is 0% (active).

`N#CCCSc1ccccc1NC(=O)c1ccc([N+](=O)[O-])o1`: the inhibition was -9%.

Take `CCOC(=O)c1ccc(NC(=O)c2cc(=O)[nH]cn2)cc1`: the inhibition was -18%.

On to `Cc1cc(C)n(-c2nc(N)cc(=O)[nH]2)n1`, for which the inhibition was 73% (active).

`Cc1ccc(NS(=O)(=O)c2ccc(F)cc2)nc1`: the inhibition was -0.76%.

Regarding `Cc1oc(-c2ccc(Cl)cc2)cc1C(=O)Nc1ccc(S(N)(=O)=O)cc1`, the inhibition was -10%.

Consider `CS(=O)(=O)N1CCCC(C(=O)Nc2nc(-c3nc4ccccc4s3)cs2)C1` (centres undefined), for which the inhibition was -20%.

As for `Brc1cccc(-c2nnc3n2CCC3)c1`, the inhibition was -16.1%.

As to `O=C(Nc1cnc(-n2ccnc2)nc1)c1ccccc1Cl`, the inhibition is -6%.

With `COc1ccc(CC(=O)NCC(c2ccsc2)N2CCc3ccccc3C2)cc1` (centres undefined), the inhibition was -5%.

As for `Cc1ccc(Cn2cc(C(=O)NN)c(=O)c3ccc(F)cc32)cc1`, the inhibition was -0.06%.

Take `COc1ncc(NC(=O)Nc2ccc(C)c(Cl)c2)c(N(C)C)n1`: the inhibition is 10%.

As for `Cc1nc2oc(-c3ccccc3)nc2cc1NC(=O)c1cc(=O)c2ccccc2o1`, the inhibition was -8%.

In the case of `COc1cc(N2CCN(C(=O)Nc3ccc(F)c(Cl)c3)CC2)nc(C)n1`, the inhibition is -8%.

For the compound `N#Cc1nc(-c2cccc3ccccc23)oc1N`, the inhibition was -28.7%.

Regarding `COc1ccc(C(=O)NN=C(c2ccccc2)c2ccccn2)cc1`, the inhibition is -7.73%.

Regarding `COc1cc(NC(=O)CSc2ccc(-c3cccnc3)nn2)cc(OC)c1`, the inhibition was 6.7%.

For the compound `O=[N+]([O-])c1ccccc1NN=Cc1cccc(O)c1O`, the inhibition is 0.72%.

Turning to `COc1ccc(OCC(O)CNc2ccc(C)cc2)cc1` (centres undefined), the inhibition is 36% (active).

Turning to `CCOC(=O)c1ccc(NNC(C)=O)c([N+](=O)[O-])c1`, the inhibition was 3.85%.

As for `NC(=O)c1ccccc1OCC#CCNS(=O)(=O)Cc1ccc(Cl)cc1`, the inhibition is -1%.

In the case of `O=C(c1ccc([N+](=O)[O-])o1)N1CCN(c2ncnc3c2nnn3-c2cccc(F)c2)CC1`, the inhibition was -10%.

On to `O=C1CCCC(=O)N1CCS(=O)(=O)N1CCC(c2nnc(-c3ccco3)s2)CC1`, for which the inhibition was -4%.

Turning to `OCc1cccc2cccnc12`, the inhibition is 41.4%.

Take `COc1ccc(-c2nnc(SC(=O)N3c4ccccc4Sc4ccccc43)o2)cc1`: the inhibition is 42.2% (active).

`c1ccc(-c2nc(-c3cnccn3)n[nH]2)nc1`: the inhibition is 125% (active).

Take `COc1ccc2c(c1)C(C)=CC(C)(C)N2C(=O)Nc1ccccc1`: the inhibition was 38.4% (active).

In the case of `O=C(CN1C(=O)COc2ccccc21)Nc1ccc(F)cc1`, the inhibition is 48.3% (active).

Regarding `COc1ccc(OC)c(NC(=O)CSc2nccn2-c2cccc(C(F)(F)F)c2)c1`, the inhibition was 10%.

With `CN1C(=O)C(C)(C)COc2ccc(NC(=O)c3ccc(Cl)cc3)cc21`, the inhibition was 18%.

Consider `COc1ccc(S(=O)(=O)NCc2ccccc2-c2ccsc2)cc1Cl`, for which the inhibition is -26%.

Turning to `Cn1nnc2c(N3CC(C(=O)Nc4ccc5cn[nH]c5c4)C3)ncnc21`, the inhibition is 2%.

Consider `CCOC(=O)c1ccccc1NC(=O)Cn1cnc2c(cnn2-c2ccc(C)cc2C)c1=O`, for which the inhibition is 20%.

For the compound `CNC(=S)NN=C(C)c1cccc(C(F)(F)F)c1`, the inhibition was -4.78%.

Consider `O=C(NCc1ccco1)C(=O)Nc1c2c(nn1-c1ccc(F)cc1)CSC2`, for which the inhibition was -7%.

With `O=C(Nc1cccc(-c2nc3ccccc3s2)c1)c1ccc([N+](=O)[O-])cc1`, the inhibition was -2%.

On to `NC(=NOC(=O)C1CCCCC1)c1ccc(Br)cc1`, for which the inhibition is -26.4%.

Regarding `O=C(Nc1nc(CCC(=O)N2CCN(c3ncccn3)CC2)cs1)NC1CCCCC1`, the inhibition was -9%.

For `COc1ccccc1CCNC(=O)CSc1ccc(-c2ccccn2)nn1`, the inhibition was 81.7% (active).

Regarding `CC(NC(=O)c1ccccc1)C(c1ccccc1)N(C)C` (centres undefined), the inhibition was 25%.

For `Nc1cncc2cccnc12`, the inhibition is -8%.

With `O=C(c1ccccc1F)N1CCN(c2ccc(-c3cccnc3)nn2)CC1`, the inhibition is -8% and -16%.

With `O=C(CSc1ccccc1)Nc1nc(-c2ccccn2)cs1`, the inhibition is -20%.

On to `COc1ccc2nc(N(CCN(C)C)C(=O)c3ccc(S(=O)(=O)N4CCCc5ccccc54)cc3)sc2c1`, for which the inhibition was 41% (active).

Regarding `CCOC(=O)CSc1nc2cc(OC)c(OC)cc2c2nc(CCn3nc(C)cc3C)nn12`, the inhibition was 3%.

As for `Cc1cc(NC(=O)C(C)(C)Oc2ccc(Cl)cc2)n(-c2nc3c(c(=O)[nH]2)CCC3)n1`, the inhibition was -1%.

On to `CCCCOCCCn1c(NS(=O)(=O)c2ccccc2)c(S(=O)(=O)c2ccc(C)cc2)c2nc3ccccc3nc21`, for which the inhibition is 67.3% (active).

Take `CS(=O)(=O)c1ccccc1C(=O)N1CCN(c2ccccc2)CC1`: the inhibition is 0%.

For `O[C@H](COc1cccc(Oc2ccccc2)c1)CN1CCN(c2ccccc2)CC1`, the inhibition is 31% (active).

For the compound `Cc1ccc2c(c1)C1CN(C)CCC1N2S(=O)(=O)c1ccc(Oc2ccc([N+](=O)[O-])cc2)cc1` (centres undefined), the inhibition is 17.5%.

In the case of `CCN(CC)CCOc1ccc2c(c1)C(=NNC(=O)c1ccccn1)c1cc(OCCN(CC)CC)ccc1-2`, the inhibition was 42.9% (active).

Regarding `CC(=NNC(=O)c1ccc(F)cc1)c1ccccn1`, the inhibition is -1.36%.

For the compound `CCc1nc(-c2ccc(N3CCN(C(=O)c4cc5cccc(OC)c5o4)CC3)nc2)no1`, the inhibition is -1%.

In the case of `C=CCOc1ccc(C(O)=C2C(=O)C(=O)N(CCOC)C2c2cccnc2)cc1` (centres undefined), the inhibition is 0.46%.

Take `O=C1COc2ccc(C(=O)COC(=O)c3ccccc3Cl)cc2N1`: the inhibition is -1.39%.

`Cc1ccc(SCCC(=O)Nc2cccc(Cl)c2Cl)cc1`: the inhibition is -17% and -19%.

Regarding `CCc1ccccc1NC(=O)NCCOc1ccc2nnc(-c3cccc(F)c3)n2n1`, the inhibition was -4%.

As to `Cc1cc(C)c2nc(N(CCCn3ccnc3)C(=O)c3ccco3)sc2c1`, the inhibition was 95.7% (active).

Take `O=C(NCCc1ccccc1)c1csc(Nc2ccccc2)n1`: the inhibition is 7%.

For `COc1ccc(C(=O)C=C(C)NCc2ccc3c(c2)OCO3)cc1`, the inhibition was 12.8%.

Take `CCCN1CCCc2cc(CCNC(=O)C(=O)Nc3ccc(OC(F)(F)F)cc3)ccc21`: the inhibition was -6%.

`O=C(NCCCc1ccccc1)C(=O)NCC1OCCN1S(=O)(=O)c1ccccc1` (centres undefined): the inhibition was -3.21%.

As to `CC1CCN(c2oc(-c3ccccc3F)nc2C#N)CC1`, the inhibition is 42.8% (active).

For the compound `COc1ccc(SCCC(=O)Nc2nc(-c3ccccn3)cs2)cc1`, the inhibition is 81% (active).

Consider `Cn1ccnc1S(=O)(=O)C1CCN(C(=O)c2ccc3nsnc3c2)CC1`, for which the inhibition was -12%.

`CCCS(=O)(=O)N1CCc2ccc(NC(=O)c3ccc(Br)o3)cc2C1`: the inhibition is -14%.

In the case of `O=C(c1ccccn1)N1CC(N2C(=O)CCC2=O)C1`, the inhibition was -11%.

For the compound `O=S(=O)(/C=C/c1ccccc1)N1CCCSCC1CN1CCOCC1` (centres undefined), the inhibition is -4%.

For `CCOC(=O)c1c(C)n(-c2ccc(C)cc2)c2ccc(OCC(O)Cn3ccnc3)cc12` (centres undefined), the inhibition was 83% (active) and 46% (active).

For `Cn1cc(C(=O)NCC2(c3ccsc3)CCCC2)nn1`, the inhibition was -24%.

On to `Cc1ccc(OCc2nc(C#N)c(N3CCCC3)o2)cc1`, for which the inhibition was -11.1%.

In the case of `COc1cn2c(cc1=O)C(=O)N(CCNC(=O)C1(c3ccc(Cl)cc3)CCCC1)CC2`, the inhibition was -13% and -15%.

For the compound `Cc1ccc(OCc2ccc(-c3nc(C#N)c(N4CCCCCC4)o3)o2)cc1`, the inhibition was 39.5%.

`O=C(NCc1cccs1)C(=O)Nc1cccc(F)c1`: the inhibition is -15%.

`O=C(CSc1nc2c(c(=O)[nH]1)CN(Cc1ccc(F)cc1)CC2)Nc1ccc(F)c(Cl)c1`: the inhibition was 0%.

For `CS(=O)(=O)c1ccc(-c2ccc(NS(=O)(=O)c3ccc4c(c3)CCCC4)cc2)nn1`, the inhibition was -11%.

Consider `O=C(c1cc2n(n1)CCCO2)N1CCN(Cc2cccnc2)CC1`, for which the inhibition was -17%.

As for `CCOC(=O)CNC(=O)CSc1ccc2nnc(-c3cccnc3)n2n1`, the inhibition is 2.63%.

For the compound `COC(=O)c1ccccc1NC(=O)c1snnc1C`, the inhibition was -11%.

For the compound `O=C(Nc1ccccc1)N1CCC(c2nnc(C3CC3)s2)CC1`, the inhibition was -7%.

Take `CON=Cc1ccc(N2CCOCC2)c([N+](=O)[O-])c1`: the inhibition is -5.72%.

As to `COc1ccc(NC(=O)Nc2ccc(N3CCOCC3)cc2)cc1`, the inhibition was -16%.

Turning to `O=C(CCN1CCOCC1)N1N=C(c2ccccc2)CC1c1cccc([N+](=O)[O-])c1` (centres undefined), the inhibition is 8%.

For the compound `CC1CN(S(=O)(=O)c2ccc(C(=O)N(CCN(C)C)c3nc4cc5c(cc4s3)OCCO5)cc2)CC(C)O1` (centres undefined), the inhibition is 15%.

Take `CC(C)C(=NNC(=O)Nc1ccccc1)c1ccccc1`: the inhibition was -2.11%.

With `Cc1ccc(C)c(CSc2nnc3n(C)c(=O)c4ccc(C(=O)NC5CCCC5)cc4n23)c1`, the inhibition was 0%.

In the case of `CCOC(=O)c1c(NC(=O)CSc2nnc(CN3CCOCC3)n2C)sc2c1CCCC2`, the inhibition was -3.23%.

Values taken from PubChem BioAssay AID1272365 (Small Molecule Screening Facility, UW Madison, 2018).
